Experimental findings from PubChem BioAssay (NCATS) are described below.

Results filed as inconclusive are left out. A call without a number means that no potency is given here. The source made the active and inactive calls. Calls come from the whole dose curve; as a rule, active = well fitted curve in the direction sought with a large enough effect; inconclusive = small, poorly fitted or top-dose-only effect, or another doubt; inactive = no such curve, though single readings can be large; an effect the other way counts as inactive or inconclusive.

Cytochrome P450 3A4 (Homo sapiens), sequence (P08684 whole entry, looked up): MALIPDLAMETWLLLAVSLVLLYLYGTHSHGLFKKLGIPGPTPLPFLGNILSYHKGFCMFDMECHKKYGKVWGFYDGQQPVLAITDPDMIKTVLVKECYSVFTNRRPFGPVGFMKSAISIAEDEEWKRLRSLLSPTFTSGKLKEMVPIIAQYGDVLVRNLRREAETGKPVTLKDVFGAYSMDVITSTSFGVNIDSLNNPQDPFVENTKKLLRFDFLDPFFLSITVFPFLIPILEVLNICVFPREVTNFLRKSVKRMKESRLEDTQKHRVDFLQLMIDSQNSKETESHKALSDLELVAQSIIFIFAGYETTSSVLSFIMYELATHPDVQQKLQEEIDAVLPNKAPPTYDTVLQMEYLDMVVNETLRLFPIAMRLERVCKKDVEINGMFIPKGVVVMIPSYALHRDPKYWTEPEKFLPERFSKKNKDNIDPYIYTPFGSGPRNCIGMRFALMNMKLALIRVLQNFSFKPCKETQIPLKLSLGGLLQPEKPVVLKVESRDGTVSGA

The target of the first experiment is Cytochrome P450 3A4 (Homo sapiens) (UniProt P08684). The experiment can be described thus: qHTS Assay for Inhibitors and Substrates of Cytochrome P450 3A4 (AID 884). Note: nearly all actives have a fitted effect of over 50% in size. Note: potency is the fitted concentration of half-maximal effect. The conditions noted are these: recombinant CYP3A4, Luciferin-PPXE luminescence; series mostly up to 57.1 µM. The gist of the method:
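Luminescent readout of luciferin produced by CYP3A4 (20 nM) dealkylation of Luciferin-PPXE, 25 uM (its KM). NADPH-driven reaction ran 60 min at RT after 10 min compound preincubation; data scaled to 57 uM ketoconazole as 100% inhibition.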
For the molecule `CC(NC(C)(C)C)C(=O)c1cccc(Cl)c1` (stereo not given), the Potency result was “inactive”.

Regarding `CCCCCCNC(=O)n1cc(F)c(=O)[nH]c1=O`, the Potency was 20 µM (active).

Take `CC(C)(C)NCC(O)c1ccccc1Cl` (stereo not given): the Potency result is “inactive”.

Take `CNC(C)(C)Cc1ccccc1`: the Potency entry was “inactive”.

As for `O=C1c2ccccc2C(=O)c2ccccc21`, the Potency entry was “inactive”.

Consider `c1ccc2c(c1)sc1ccccc12`, for which the Potency result was “inactive”.

Consider `CCC1(CC)C(=O)C=CNC1=O`, for which the Potency entry was “inactive”.

`NC(=O)CS(=O)C(c1ccccc1)c1ccccc1` (stereo not given): the Potency result was “inactive”.

Consider `NC(=O)c1cc([N+](=O)[O-])cc([N+](=O)[O-])c1`, for which the Potency was 7.94 µM (active).

A further experiment shares this target. In words: qHTS Assay for Activators of Cytochrome P450 3A4 (AID 885). Note: nearly all actives have a fitted effect of over 65% in size. The conditions noted are these: recombinant CYP3A4, Luciferin-PPXE luminescence, 60 min; series mostly up to 57.1 µM. In outline: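 CYP3A4 activity: Luciferin-PPXE O-dealkylation, 25uM substrate, 200mM KPO4, RT throughout. Read-out is luciferase luminescence; higher values reflect activation.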
On the technique in general: In qHTS, concentration-response curves come from the screen itself.
Turning to `CCCCCCNC(=O)n1cc(F)c(=O)[nH]c1=O`, the outcome was inactive.

With `CCC1(c2ccc(N)cc2)CCC(=O)NC1=O` (stereo not given), the outcome was inactive.

As to `CCOP(=S)(OCC)Oc1ccc2c(C)c(Cl)c(=O)oc2c1`, the result was inactive.

Take `C=CCc1ccc(O)c(OC)c1`: the outcome was inactive.

For `NC(=O)c1cc([N+](=O)[O-])cc([N+](=O)[O-])c1`, the outcome was inactive.

As for `Nc1ccc(O)cc1`, the result was inactive.
